This is a sample that favours compounds with a hit; in the whole collection about 5.9% have one here.
Coupling enz: coupling enzyme interference in Giardia aldolase counter-screen | coupling enzyme system counterscreen, AmpLite Red fluorescence | activity change, negative = inhibition, % at 58.2 µM, hits read low | 0.67% of 290,000 active; in the data active = activity change below about -30%
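Activity here indicates interference with the coupling reaction, not aldolase inhibition. Compounds at 57.5 uM final met coupling enzymes for 10 min at RT; substrate and AmpLite Red detection followed, with a 525/598 nm fluorescence read after 20 min.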
rTrxR1 inhibitor: blocks rat thioredoxin reductase 1 | O89049 | recombinant rTrxR1, NADPH fluorescence consumption, selenite substrate | Potency, µM (series often up to 114 µM), most hits filed as inhibitors | 1% of 390,000 active | AID 588453; note: nearly all actives have a fitted effect of over 65% in size
Target sequence (O89049 whole entry, looked up): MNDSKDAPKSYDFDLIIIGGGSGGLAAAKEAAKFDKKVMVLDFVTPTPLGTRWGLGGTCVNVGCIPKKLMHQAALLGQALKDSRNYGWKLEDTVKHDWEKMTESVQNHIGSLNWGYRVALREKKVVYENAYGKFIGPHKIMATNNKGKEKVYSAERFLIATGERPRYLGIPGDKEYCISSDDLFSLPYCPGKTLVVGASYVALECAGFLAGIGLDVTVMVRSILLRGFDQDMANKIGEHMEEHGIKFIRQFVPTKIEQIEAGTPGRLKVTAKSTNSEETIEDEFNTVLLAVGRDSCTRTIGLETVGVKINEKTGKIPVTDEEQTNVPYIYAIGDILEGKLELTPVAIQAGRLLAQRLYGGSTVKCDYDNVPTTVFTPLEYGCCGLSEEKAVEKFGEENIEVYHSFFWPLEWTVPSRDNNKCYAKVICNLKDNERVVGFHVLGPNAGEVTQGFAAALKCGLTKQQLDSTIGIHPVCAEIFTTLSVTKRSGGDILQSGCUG
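Rat TrxR1 (90 nM in the dispensed reagent) was pre-reduced with 400 uM NADPH for 5 min at room temperature, then incubated with compound for 15 min. After 400 uM selenite was added, NADPH fluorescence (Ex 340/Em 450 nm) was followed for 8 min.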
GALK inh: galactokinase (human) inhibition; P51570; Purified GALK, Kinase-Glo residual ATP luminescence; Potency, µM (doses to about 57.5 µM), most hits filed as inhibitors; 0.007% of 270,000 active; AID 1868
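Kinase-Glo Plus luminescence measured ATP left after a 1 h room-temperature reaction. The reaction used 5 nM GALK, 100 uM galactose and 35 uM ATP at pH 8.0 (20 mM HEPES, 5 mM MgCl2, 60 mM NaCl, 1 mM DTT, 0.01% BSA).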
TrxR1 substrate: is turned over as a substrate by rat TrxR1 | O89049 | purified TrxR1 substrate turnover, NADPH consumption readout | Potency, µM (titrated, usually from 114 µM) | 0.01% of 390,000 active; note: nearly all actives have a fitted effect of over 50% in size
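Rat TrxR1, dispensed at 90 nM, was prereduced with 400 uM NADPH (final) for 5 min at ~22 deg C, then incubated with compound 15 min before 400 uM selenite. A first-read NADPH fluorescence drop versus no-compound background flagged substrates.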
VP16 counter: counter-screen for ROR gamma inhibitors: Gal4-VP16 reporter; Potency, µM (titrated, usually from 53.6 µM), actives largely listed as inhibitors; Drosophila S2 Gal4-VP16 UAS-luciferase, luminescence, 20 h; 3.5% of 310,000 active;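 note: Gal4-VP16 expression switched on by copper sulfate through the metallothionein promoter; nearly all actives have a fitted effect of over 50% in size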
RORg inh: inhibitors of mouse ROR gamma transcriptional activity; Drosophila S2 Gal4-RORgamma UAS-luciferase reporter, 20 h; Potency, µM (highest dose often 53.6 µM), hits mostly inhibitors; 5.4% of 310,000 active; AID 2551; note: nearly all actives have a fitted effect of over 60% in size
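Compounds are pin-transferred onto Drosophila Schneider cells expressing a copper-inducible Gal4–ROR gamma transactivation domain fusion. After 1 hr, copper sulfate is added to 700 uM final; luciferase is read 20 hr later.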
Each line names hits and unclear results; the compound was inactive in the other large screens. Unless noted, calls come from the whole dose curve; as a rule, active = well fitted curve in the direction sought with a large enough effect; inconclusive = small, poorly fitted or top-dose-only effect, or another doubt; inactive = no such curve, though single readings can be large; an effect the other way counts as inactive or inconclusive.

CCC(=O)NC(=S)Nc1ccc(NC(=S)NC(=O)c2ccccc2)cc1	VP16 counter inconclusive, RORg inh 3.16µM
COc1ccccc1C(=O)NCCC(=O)NCCc1ccccc1	none (no result: Coupling enz)
CC1(C)Cc2nc(-c3ccccc3)n3cnnc3c2CO1	none
CCCCc1nnc(NC(=O)c2ccc(S(=O)(=O)N3CCOCC3)cc2)s1	none (no result: Coupling enz, GALK inh, VP16 counter, RORg inh)
O=C(NC(=S)NC1CCCCCCCCCCC1)c1cccnc1	none
CC(=O)N1CCc2cc(CNS(=O)(=O)c3ccc(Br)s3)ccc21	none (no result: Coupling enz, GALK inh, VP16 counter, RORg inh)
CN(C)c1ccc(N=Nc2ccc(S(=O)(=O)O)cc2)c2ccccc12	none
CC(=NNC(=O)c1cccc(S(=O)(=O)N2CCCC2)c1)c1ccccc1	none (no result: Coupling enz, GALK inh, VP16 counter, RORg inh)
Fc1ccc2c(c1)C(c1ccncc1)=NNC(c1ccccc1)=N2	VP16 counter inconclusive, RORg inh 10µM
Cc1cccnc1N(C(=O)Nc1cccc(Cl)c1)C1=NCC(C)(C)S1	RORg inh 11.2µM (no result: GALK inh)
O=C(NC1CCCCC1)C(c1ccncc1)N(Cc1ccc2c(c1)OCO2)C(=O)c1cnsn1 (stereo not drawn)	Coupling enz -46.4
Cc1ccc2oc(=O)c3c4cc(O)c(O)c(C)c4oc3c2c1	RORg inh inconclusive (no result: rTrxR1 inhibitor, GALK inh, TrxR1 substrate)
C=CCc1ccc(OCCOc2ccc(/C=N/n3cnnc3)cc2OCC)c(OC)c1	VP16 counter inconclusive, RORg inh 15.8µM
COc1ccccc1NC(=S)N/N=C1\CC(C)(C)Oc2ccc(O)cc21	VP16 counter inconclusive, RORg inh inconclusive
O=C1NC(c2ccccc2)=C(c2ccccc2)C1=O	none (no result: GALK inh)
CCCNC(=O)C/C(C)=N/NC(=O)C(=O)Nc1ccccn1	rTrxR1 inhibitor 63µM
O=C(Nc1nccs1)c1ccc(S(=O)(=O)NCC2CCCCC2)cc1	RORg inh 11.2µM
CCN1CCc2nc(N)sc2C1	none
CCCS(=O)(=O)N1CCCC(C(=O)Nc2ccc3c(c2)CCC3)C1 (stereo not drawn)	none (no result: Coupling enz)
Cc1ccc(/C=N/NC(=S)NC(C)C)o1	rTrxR1 inhibitor inconclusive, VP16 counter 2.8µM, RORg inh 1.4µM
COc1cc(OC)c(CN2CCN(c3ccc(F)cc3)CC2)cc1Br	none
CCN(CC)C(=O)COc1ccc(/C(C)=N/Nc2ncc(Cl)cc2Cl)cc1	VP16 counter inconclusive, RORg inh 6.3µM
COc1ccc(Cc2n[nH]c(=S)o2)cc1	none
O=C(/C=C/c1ccc([N+](=O)[O-])s1)N1CCN(c2ccccc2)CC1	none
CC(C)c1ccc(-c2noc(C3CCCN(C(=O)c4ccc(F)cc4F)C3)n2)cc1 (stereo not drawn)	VP16 counter 8.91µM, RORg inh inconclusive
CCOc1ccc(C(=O)Nc2cccc(NC(=O)c3ccc(Cl)cc3Cl)c2)cc1	none (no result: Coupling enz, GALK inh, VP16 counter, RORg inh)
COc1ccc(-c2nc3ccccc3n2Cc2ccccc2)cc1	VP16 counter inconclusive, RORg inh 3.98µM
Cc1cc(C(=O)Nc2cccc(C(=O)O)c2)oc1C	VP16 counter inconclusive, RORg inh 6.3µM
CC1(C)C=C2C(=NN(c3ccccc3)C(N)=C2C#N)CO1	Coupling enz -62.1, GALK inh inconclusive, RORg inh inconclusive
C=C(C)Cn1c(N2CCC(Cc3ccccc3)CC2)nc2c1c(=O)[nH]c(=O)n2C	RORg inh inconclusive
O=C(Cc1cccs1)Nc1nnc(-c2ccccc2)s1	none
CS(=O)(=O)N1N=C(c2cccs2)CC1c1ccc(Cl)o1 (stereo not drawn)	RORg inh inconclusive
COc1ccc(NC(=S)Nc2cnc3ccccc3c2)c(OC)c1	RORg inh 11µM
Cc1cccc(-c2c3c(=O)n(C)c(=O)n(C)c3cn2-c2ccccc2O)c1	Coupling enz -39, RORg inh inconclusive
O=C(N/N=C\c1cn[nH]c1-c1ccccc1)c1ccc([N+](=O)[O-])cc1	RORg inh 11µM (no result: GALK inh)
C=CCNc1nc(N)c(C(=O)c2ccc3c(c2)OCO3)s1	none
Cc1ccsc1/C=N/NC(=O)c1cc(-c2ccncc2)nc2ccccc12	VP16 counter 8.9µM, RORg inh 1.8µM
CCN(CC)c1ccc(C(=O)NCc2nc3cccnc3n2Cc2ccc(C)cc2)cc1	none (no result: Coupling enz, GALK inh, VP16 counter, RORg inh)
COc1ccc(C(=O)Oc2c(CN3CCOCC3)cc(Cl)c3cccnc23)cc1	VP16 counter 6.31µM, RORg inh 6.31µM
